# In PubChem BioAssay (NCATS):
# A number with no mark means an inactive call. Inconclusive results are not listed. A call without a number means that no potency is given here. The source made the active and inactive calls. Unless noted, calls come from the whole dose curve; as a rule, active = well fitted curve in the direction sought with a large enough effect; inconclusive = small, poorly fitted or top-dose-only effect, or another doubt; inactive = no such curve, though single readings can be large; an effect the other way counts as inactive or inconclusive.
# Experiments:
# [1] = Confirmation and Secondary Assay for Modulators of Hemoglobin Beta Chain Splicing at IVS2 654 locus (AID 910); details: HeLa EGFP-654 splicing reporter, GFP fluorescence, 48 h; series mostly up to 46.1 µM;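 note: HeLa cells stably carrying EGFP split by mutant beta-globin IVS2-654 intron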
# In short: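 HeLa cells stably expressing EGFP interrupted by β-globin IVS2-654 intron, seeded overnight in Opti-MEM/2% FCS, then treated 2 days at 37 °C. Restored splicing read as total peak GFP intensity per well by laser scanning cytometry (488 nm excitation, 500–520 nm emission); 500 nM antisense PNA as control.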
# [2] = system: Zika virus NS2B-NS3 protease (linked); assay: 384 well plate NINDS AMC confirmatory qHTS for Zika virus inhibitors (AID 1347163); details: Recombinant NS2B-NS3 protease, Ac-VKTGKR-AMC fluorescence; series mostly up to 100 µM; note: nearly all actives have a fitted effect of over 50% in size; note: potency is the fitted concentration of half-maximal effect;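 for activity change, negative = inhibition: linked protease at 5 30 or 60 nM final depending on run; fluorescence of AMC released from Ac-VKTGKR-AMC peptide cleaved by the protease; top concentration of the series differs between compounds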
# In short: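 Fluorescence at 355/460 nm was read after 25 minutes of cleavage of 30 microM Ac-VKTGKR-AMC at room temperature, in the dark. Before substrate addition, compounds (up to 1 mM final) sat ~15 minutes with 5, 30 or 60 nM linked protease. Signals were normalized to no-enzyme and no-inhibitor wells.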
# [3] = target: Cytochrome P450 2C19 (Homo sapiens) (UniProt P33261); assay: qHTS Assay for Inhibitors and Substrates of Cytochrome P450 2C19 (AID 899); details: recombinant CYP2C19, luciferin-H EGE luminescence; series mostly up to 57.1 µM; note: nearly all actives have a fitted effect of over 60% in size; note: potency is the fitted concentration of half-maximal effect
# Cytochrome P450 2C19 (Homo sapiens), sequence (P33261 whole entry, looked up): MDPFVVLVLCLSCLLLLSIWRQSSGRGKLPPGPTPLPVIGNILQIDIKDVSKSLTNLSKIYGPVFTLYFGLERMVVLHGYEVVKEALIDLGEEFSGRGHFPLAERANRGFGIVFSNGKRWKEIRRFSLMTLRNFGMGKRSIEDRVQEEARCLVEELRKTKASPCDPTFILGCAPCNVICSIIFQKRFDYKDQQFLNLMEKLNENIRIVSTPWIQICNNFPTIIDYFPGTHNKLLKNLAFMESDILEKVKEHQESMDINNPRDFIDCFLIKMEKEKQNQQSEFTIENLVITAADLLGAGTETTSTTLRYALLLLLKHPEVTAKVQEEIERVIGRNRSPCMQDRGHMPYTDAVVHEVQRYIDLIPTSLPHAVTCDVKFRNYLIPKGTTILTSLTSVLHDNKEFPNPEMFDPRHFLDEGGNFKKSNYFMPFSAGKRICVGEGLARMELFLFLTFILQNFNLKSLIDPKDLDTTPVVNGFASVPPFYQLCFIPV
# In short: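 5 nM human CYP2C19 with 10uM Luciferin-H EGE (at KM) in 50mM KPO4, compound preincubated 10 min at 37C, then NADPH regeneration for 60 min at 37C. Luciferin read by luminescence after detection reagent; normalized to 57uM ketoconazole as full inhibition.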
# [4] = Confirmatory qHTS to identify inhibitors of SARS-CoV-2 cell entry (AID 1645844; calls by dose curve; note: potency is the fitted concentration of half-maximal effect; nearly all actives have a fitted effect of over 45% in size); details: SARS-CoV-2 pseudotyped particle cell entry, luciferase; series mostly up to 57.2 µM
# In short: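 HEK293-ACE2, overnight seeding; cpd 1 h, 37C/5% CO2; + SARS-CoV-2-S MLV PP (Wuhan-Hu-1, ΔC19); 48 h; Bright-Glo luminescence. Data normalised to S PP and bald PP wells.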
# [5] = target: Cytochrome P450 2D6 (Homo sapiens) (UniProt P10635); assay: Cytochrome P450 family 2 subfamily D member 6 (CYP2D6) small molecule antagonists: luciferase biochemical (cell-free) qHTS assay (AID 1645840; active = well fitted curve in the direction sought with a large enough effect in the repeat runs; an effect the other way counts as inactive or inconclusive; note: nearly all actives have a fitted effect of over 55% in size); details: P450-Glo CYP2D6 enzyme, luciferin luminescence, 1 h; series mostly up to 57.4 µM
# Cytochrome P450 2D6 (Homo sapiens), sequence (P10635 whole entry, looked up): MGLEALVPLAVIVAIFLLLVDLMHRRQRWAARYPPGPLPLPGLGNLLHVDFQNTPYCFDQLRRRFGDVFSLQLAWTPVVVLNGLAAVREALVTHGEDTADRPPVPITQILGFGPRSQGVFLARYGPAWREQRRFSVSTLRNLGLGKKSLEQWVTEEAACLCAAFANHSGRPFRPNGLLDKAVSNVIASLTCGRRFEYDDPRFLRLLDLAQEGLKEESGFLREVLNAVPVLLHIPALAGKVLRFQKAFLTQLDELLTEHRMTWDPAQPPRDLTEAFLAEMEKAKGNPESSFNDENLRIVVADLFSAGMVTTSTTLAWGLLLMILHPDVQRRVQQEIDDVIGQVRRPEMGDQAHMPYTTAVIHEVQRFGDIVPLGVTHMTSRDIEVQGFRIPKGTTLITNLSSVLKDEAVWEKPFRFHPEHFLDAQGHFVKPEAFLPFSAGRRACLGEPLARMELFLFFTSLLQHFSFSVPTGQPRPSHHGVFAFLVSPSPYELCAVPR
# In short: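 P450-Glo CYP2D6 system: proluciferin substrate converted by enzyme to luciferin, read by luminescence proportional to activity. Enzyme-substrate mix with compound 10 min at room temperature, then NADPH regeneration 1 h before detection reagent.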
# [6] = Confirmatory qHTS for VERO E6 Cytotoxicity Assay: Counterscreen for SARS-CoV-2 CPE Assay (AID 1508605; calls by dose curve; note: nearly all actives have a fitted effect of over 60% in size; note: potency is the fitted concentration of half-maximal effect); details: cell viability luminescence; series mostly up to 20 µM
# [7] = Viability counterscreen for agonist of constitutive androstane receptor (CAR) against the NCATS DSHEA and TCM libraries (AID 1794838); details: HepG2 cell viability counterscreen, CAR agonist assay; series mostly up to 40 µM;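 note: cells exposed to compound for 24 h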
# In short: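 Multiplexed counterscreen: after 24 h compound exposure with 0.75 uM PK11195, HepG2-CYP2B6-hCAR viability was quantified fluorimetrically (CellTiter-Fluor, 405/540 nm) prior to the ONE-Glo luciferase read.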
# [8] = target: Nuclear receptor subfamily 1 group I member 3 (Homo sapiens) (UniProt Q14994); assay: Primary qHTS for agonist of constitutive androstane receptor (CAR) against the NCATS DSHEA and TCM libraries (AID 1794839); details: CAR agonist reporter cells, qHTS luminescence; Potency: CAR antagonist co-added at 0.75 µM unless noted; series mostly up to 40 µM; note: potency is the fitted concentration of half-maximal effect
# Nuclear receptor subfamily 1 group I member 3 (Homo sapiens), sequence (Q14994 whole entry, looked up): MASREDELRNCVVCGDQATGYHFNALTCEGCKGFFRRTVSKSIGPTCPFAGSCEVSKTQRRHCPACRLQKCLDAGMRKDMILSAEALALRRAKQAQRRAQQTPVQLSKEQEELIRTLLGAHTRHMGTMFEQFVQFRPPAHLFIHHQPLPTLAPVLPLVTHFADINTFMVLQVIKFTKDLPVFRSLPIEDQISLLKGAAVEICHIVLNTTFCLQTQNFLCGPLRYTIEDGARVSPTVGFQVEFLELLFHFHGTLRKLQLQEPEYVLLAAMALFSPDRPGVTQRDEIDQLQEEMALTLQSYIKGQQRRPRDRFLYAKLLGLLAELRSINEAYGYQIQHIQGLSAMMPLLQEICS
# In short: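 Concentration–response screen in HepG2-CYP2B6-hCAR cells under 0.75 µM PK11195; 24 h exposure; luminescent reporter signal with multiplexed fluorescent viability.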
# [9] = HepG2 viability counterscreen (readout 2: ATP content) against the NCATS DSHEA and TCM libraries (AID 1794840); details: ATP content luminescence; series mostly up to 27.3 µM;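 note: HepG2 cells exposed to substances for about 24 h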
# In short: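 After HepG2 cells attach for ~4 h, substances are added and incubated ~24 h at 37C, 5% CO2. GF-AFC fluorescence then CellTiter-Glo luminescence give protease and ATP readouts.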
# [10] = target: Cytochrome P450 1A2 (Homo sapiens) (UniProt P05177); assay: qHTS for inhibitors of CYPIA2 against the NCATS DSHEA and TCM libraries (AID 1919976); details: recombinant CYP1A2 enzyme activity, luminescence; series mostly up to 37 µM; note: potency is the fitted concentration of half-maximal effect;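 for activity change, negative = inhibition: light from luciferin formed by CYP1A2 from a pro-luciferin substrate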
# Cytochrome P450 1A2 (Homo sapiens), sequence (P05177 whole entry, looked up): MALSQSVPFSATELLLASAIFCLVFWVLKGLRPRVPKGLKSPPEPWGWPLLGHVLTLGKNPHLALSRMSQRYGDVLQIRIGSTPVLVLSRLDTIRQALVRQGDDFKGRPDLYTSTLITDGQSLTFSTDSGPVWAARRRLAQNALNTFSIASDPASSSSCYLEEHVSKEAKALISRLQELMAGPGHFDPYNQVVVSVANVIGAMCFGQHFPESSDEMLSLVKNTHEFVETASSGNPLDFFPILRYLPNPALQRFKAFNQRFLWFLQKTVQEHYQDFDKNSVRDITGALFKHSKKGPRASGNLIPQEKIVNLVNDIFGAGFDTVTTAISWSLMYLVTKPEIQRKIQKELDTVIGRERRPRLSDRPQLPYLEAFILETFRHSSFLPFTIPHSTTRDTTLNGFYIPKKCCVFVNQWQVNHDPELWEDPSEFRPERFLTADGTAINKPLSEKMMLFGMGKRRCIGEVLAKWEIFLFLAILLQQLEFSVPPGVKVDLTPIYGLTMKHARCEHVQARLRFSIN
# In short: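 Enzyme and pro-luciferin substrate, or substrate alone as no-enzyme background, are pre-incubated with test samples for 15 min at room temperature. NADPH regeneration system (1x final) initiates a 30-45 min dark reaction; luciferase detection reagent follows before luminescence reading.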
# [11] = qHTS Counterscreen for compound interference against the NCATS DSHEA and TCM libraries (AID 1919978); details: firefly luciferase detection reagent interference, luminescence;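 note: compounds preincubated with 1 µM D-luciferin or buffer before detection reagent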
# In short: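 Interference check: test samples were incubated with D-luciferin (final 1 uM) or buffer only for 15 min, room temperature, in a qHTS titration up to 39.8 uM, then developed with detection reagent and read by luminescence.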
# [12] = Dual reporter qHTS for antagonist of Pregnane X Receptor (hPXR) against the NCATS DSHEA and TCM libraries: Fluorescence Readout (AID 1920061); details: PXR dual reporter cells, antagonist mode; series mostly up to 40 µM
# In short: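 HepG2 hPXR-Luc, 2000 cells/well, charcoal-stripped FBS medium; 5 h attach; RIF 2 uM final; 24 h 37C/5% CO2; CellTiter-Fluor 1 h, fluor 405/540; ONE-Glo 30 min RT, lum.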
# [13] = Validation screen for small molecules that induce DNA re-replication in SW480 colon adenocarcinoma cells (AID 504364); details: DNA re-replication phenotype (high-content imaging); series mostly up to 46.1 µM
# In short: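 Image-based qHTS: compounds were incubated with SW480 cells for 48 hr, nuclei stained with Hoechst, and per-nucleus fluorescence intensity scanned to flag cells with excess DNA content.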
# [14] = system: TAB109; assay: qHTS profiling for inhibitors of Plasmodium falciparum proliferation (AID 504749); note: nearly all actives have a fitted effect of over 60% in size; note: potency is the fitted concentration of half-maximal effect; details: P. falciparum in erythrocytes, SYBR Green DNA, 72 h; series mostly up to 12.8 µM
# In short: (§1)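 Each compound contacts P. falciparum-infected red blood cells for 72 h at 37 C; lysis buffer (Tris, EDTA, saponin, Triton X, SYBR Green I) is added and fluorescence measured next morning; values normalized to controls.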
# [15] = Cytometric Cell-Based qHTS for Inhibitors of the mTORC1 Signaling Pathway in MEF (Tsc2-/-, p53-/-) Cells (AID 2660); details: mTORC1 pathway cytometry; series mostly up to 38.3 µM;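 note: Tsc2 and p53 null MEFs carrying empty vector with compound for 24 h; percent of cells above a phospho-rpS6 to PI ratio cutoff in each well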
# In short: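 Cells are plated, treated with compound for 24 hrs at 37 degree Celsius, then fixed, blocked and immunostained for phospho-rpS6 Ser235/236. Propidium iodide counterstain follows. Per-well % positive cells is derived from the PI-normalized phospho-S6 signal.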
# [16] = NFAT Signaling Pathway (AID 444; active = well fitted curve in either direction with a large enough effect, not every such curve was filed as active;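 note: carbachol stimulus at about its EC50 of 1 µM final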); details: Jurkat NFAT-bla M1, carbachol, beta-lactamase ratio, 5 h
# In short: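 Jurkat cells with NFAT-driven β-lactamase reporter and co-expressed M1 receptor, stimulated with carbachol (final 1 uM, ~EC50), compound titration, 5 h at 37 °C. CCF4 loaded 1 h at RT; 460/530 nm ratio gave %activity and AC50.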
# [17] = target: Thyrotropin receptor (Homo sapiens) (UniProt P16473); assay: qHTS Assay for Antagonists of the Thyroid Stimulating Hormone Receptor (AID 488980); details: TSHR-expressing cells, cAMP antagonist read-out; series mostly up to 57.5 µM
# Thyrotropin receptor (Homo sapiens), sequence (P16473 whole entry, looked up): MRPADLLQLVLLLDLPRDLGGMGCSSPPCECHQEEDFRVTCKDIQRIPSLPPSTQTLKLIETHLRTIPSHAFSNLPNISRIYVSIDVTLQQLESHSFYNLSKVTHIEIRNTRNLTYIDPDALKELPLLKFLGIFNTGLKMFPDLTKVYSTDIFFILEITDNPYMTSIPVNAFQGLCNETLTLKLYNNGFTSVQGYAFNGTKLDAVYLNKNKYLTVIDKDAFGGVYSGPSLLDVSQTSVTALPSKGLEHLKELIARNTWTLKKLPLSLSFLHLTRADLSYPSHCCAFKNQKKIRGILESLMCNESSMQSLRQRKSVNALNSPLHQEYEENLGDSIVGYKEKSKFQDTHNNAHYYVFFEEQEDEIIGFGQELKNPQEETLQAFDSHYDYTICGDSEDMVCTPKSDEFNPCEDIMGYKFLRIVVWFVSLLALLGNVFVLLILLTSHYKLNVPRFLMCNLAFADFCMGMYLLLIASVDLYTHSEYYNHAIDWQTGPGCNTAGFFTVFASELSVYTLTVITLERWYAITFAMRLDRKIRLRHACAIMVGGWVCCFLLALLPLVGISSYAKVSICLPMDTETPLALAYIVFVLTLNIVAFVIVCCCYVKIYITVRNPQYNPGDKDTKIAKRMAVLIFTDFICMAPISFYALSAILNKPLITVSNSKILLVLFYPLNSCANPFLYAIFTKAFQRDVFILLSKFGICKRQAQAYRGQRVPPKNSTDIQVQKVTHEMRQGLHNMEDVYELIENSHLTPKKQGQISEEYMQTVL
# In short: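 Inhibition of TSH-stimulated cAMP accumulation was quantified by homogeneous time-resolved FRET in TSHR-transfected HEK293 cells. Agonist: TSH, 4 nM final (EC80).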
# [18] = S16 Schwann cell PMP22 intronic element firefly luciferase assay (AID 624032); details: S16 rat Schwann cells, PMP22 element FLuc, 24 h; series mostly up to 57.5 µM; note: nearly all actives have a fitted effect of over 30% in size
# In short: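 Rat S16 Schwann cells stably carrying firefly luciferase driven by a PMP22 intronic element, in 10% FBS, treated 24 h at 37 C. ONE-Glo luminescence normalized to PTC124 control and DMSO (0%); curves classed by r2, magnitude and activity.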
# [19] = system: 7G8; assay: qHTS profiling for inhibitors of Plasmodium falciparum proliferation (AID 504749); note: nearly all actives have a fitted effect of over 60% in size; note: potency is the fitted concentration of half-maximal effect; details: P. falciparum in erythrocytes, SYBR Green DNA, 72 h; series mostly up to 12.8 µM
# In short: as §1
# [20] = system: CP262; assay: as above; details: P. falciparum in erythrocytes, SYBR Green DNA, 72 h; series mostly up to 28.7 µM
# In short: as §1
compound,measurement,setting,value
CN(C)C1C(=O)C(C(N)=O)=C(O)[C@@]2(O)C(=O)C3=C(O)c4c(O)ccc(Cl)c4[C@](C)(O)C3CC12 (stereo not given in full),Potency,[1],inactive
same,Potency,[2],282000 nM (active)
CN(C)[C@@H]1C(=O)C(C(N)=O)=C(O)[C@]2(O)C(=O)C3=C(O)c4c(O)cccc4[C@@](C)(O)[C@@H]3C[C@@H]12,Potency,[3],inactive
same,Potency,[2],inactive
CCC1/C=C/C=CCC(C)C(O)[C@@](C)(O)C(=O)C(C)C(O)C(C)C(=O)C(C)C(O)C(C)C=CC(=O)O[C@H]2C(C)C(CC1)O[C@]1(CCC(C)C(CC(C)O)O1)C2C (stereo not given in full),Potency,[1],inactive
CC(C)[C@]12O[C@H]1[C@@H]1O[C@@]13[C@@]1(C)CCC4=C(COC4=O)[C@@H]1C[C@@H]1O[C@@]13C2=O,Potency,[4],271 nM (active)
C[C@@H](C1CC[C@@]2(O)C3=CC(=O)[C@@H]4C[C@@H](O)[C@@H](O)C[C@]4(C)[C@H]3CC[C@]12C)[C@H](O)CCC(C)(C)O (stereo not given in full),Potency,[5],inactive
Cc1c(N)nc([C@H](CC(N)=O)NC[C@@H](N)C(N)=O)nc1C(=O)N[C@H](C(=O)N[C@@H](C)[C@H](O)[C@@H](C)C(=O)N[C@@H](C(=O)NCCc1nc(-c2nc(C(=O)NCCC[S+](C)C)cs2)cs1)[C@@H](C)O)C(O[C@H]1O[C@H](CO)[C@H](O)[C@@H](O)[C@H]1O[C@H]1O[C@H](CO)[C@@H](O)[C@H](OC(N)=O)[C@@H]1O)c1cnc[nH]1 (stereo not given in full),Potency,[4],34.1 nM (active)
COC(=O)[C@@]12OC[C@]34[C@H]([C@@H](O)[C@@H]1O)[C@@]1(C)CC(=O)C(O)=C(C)[C@@H]1C[C@H]3OC(=O)[C@H](OC(=O)/C=C(\C)C(C)C)[C@@H]24,Potency,[6],127 nM (active)
C=C(C)[C@@H]1CCC(C)=C[C@H]1c1c(O)cc(CCCCC)cc1O,outcome,[7],inactive
same,Potency,[8],31600 nM [setting not given] (active)
same,outcome,[9],inactive
same,Potency,[10],11200 nM (active)
same,max response,[11],0.918%
same,outcome,[12],inactive
C/C=C(\C)C(=O)N[C@@H](c1ccccc1)[C@@H](O)C(=O)O[C@H]1C[C@@]2(O)[C@@H](OC(=O)c3ccccc3)[C@@H]3[C@]4(OC(C)=O)CO[C@@H]4C[C@H](O)[C@@]3(C)C(=O)[C@H](OC(C)=O)C(=C1C)C2(C)C,Potency,[4],4.3 nM (active)
CCCCCCC(C)(C)c1cc(O)c2c(c1)OC(C)(C)C1CC=C(CO)C[C@H]21 (stereo not given in full),Potency,[6],inactive
N#CC(O[C@@H]1O[C@H](CO[C@@H]2O[C@H](CO)[C@@H](O)[C@H](O)[C@H]2O)[C@@H](O)[C@H](O)[C@H]1O)c1ccccc1 (stereo not given in full),Potency,[5],inactive
same,outcome,[7],inactive
same,Potency,[8],inactive
same,outcome,[9],inactive
same,Potency,[10],inactive
same,max response,[11],-0.601%
same,outcome,[12],inactive
Oc1ccc2c3c1O[C@H]1[C@@H](O)CC[C@@]4(O)C(C2)N(CC2CCC2)CCC314 (stereo not given in full),outcome,[13],inactive
same,Potency,[14],inactive
C[C@H]1C2Cc3ccc(O)cc3[C@]1(C)CCN2CC1CC1,outcome,[15],inactive
C#CCN(C)C(C)Cc1ccccc1 (stereo not given),"activity change, negative = inhibition",[16]; at 17.2 µM (top of the series),-4.45%
CC[C@@H](CO)NC(=O)[C@H]1C=C2c3cccc4c3c(cn4C)C[C@H]2N(C)C1,Potency,[3],126 nM (active)
C[C@H]1OC[C@@H](C[N+](C)(C)C)O1,"activity change, negative = inhibition",[16]; at 17.2 µM (top of the series),147% [activator] (active)
CN1CCC23CCCC[C@H]2C1Cc1ccc(O)cc13 (stereo not given in full),outcome,[17],inactive
CC(C)(O)C1C2OC(=O)C1[C@]1(O)C[C@H]3O[C@]34C(=O)O[C@H]2[C@]14C (stereo not given in full) (tested in a mixture with another compound),Potency,[18],inactive
same,Potency,[19],inactive
same,Potency,[20],inactive
same,Potency,[14],inactive
CCCN1CCCC(c2cccc(O)c2)C1 (stereo not given),outcome,[17],inactive
CCN(CC)C(=O)N[C@@H]1C[C@@H]2c3cccc4[nH]cc(c34)C[C@H]2N(C)C1,Potency,[18],inactive
same,Potency,[19],4470 nM (active)
NCC#Cc1ccccc1,"activity change, negative = inhibition",[16]; at 38 µM (top of the series),3.19%
same,outcome,[17],inactive
C[N+]1(C)C2CC(OC(=O)C(CO)c3ccccc3)CC1C1OC12 (stereo not given),outcome,[13],inactive
CC12CCC3C(CCC4=C(O)C(=O)CCC43C)C1CCC2=O (stereo not given),outcome,[15],inactive
CCCC[N+]1(C)C2CC(OC(=O)C(CO)c3ccccc3)CC1C1OC12 (stereo not given),Potency,[18],inactive
same,Potency,[19],inactive
same,Potency,[20],inactive
same,Potency,[14],inactive
CNC(C)[C@@H](O)c1ccc(O)cc1 (stereo not given in full),Potency,[18],inactive
same,Potency,[5],inactive
same,Potency,[19],inactive
same,Potency,[20],inactive
